Reference: publication PMC7862700, “An all-to-all approach to the identification of sequence-specific readers for epigenetic DNA modifications on cytosine”

Columns and labels:
Experiment in all cases: DAPPL (digital affinity profiling via proximity ligation, sequencing); 10 mM Tris-HCl pH 7.5, 50 mM NaCl, 1 mM DTT, 4% glycerol, room temperature, 30 min; GST-TFs on glutathione beads, 16-mer random dsDNA library, 0.1% formaldehyde crosslink after washing; high values mean tight binding
Details in all cases: protein: recombinant; tags: N-terminal GST; dsDNA, one strand shown
ELK4 = target: T1, ELK4 (Homo sapiens, UniProt P28324-2 1-405)
T1 sequence: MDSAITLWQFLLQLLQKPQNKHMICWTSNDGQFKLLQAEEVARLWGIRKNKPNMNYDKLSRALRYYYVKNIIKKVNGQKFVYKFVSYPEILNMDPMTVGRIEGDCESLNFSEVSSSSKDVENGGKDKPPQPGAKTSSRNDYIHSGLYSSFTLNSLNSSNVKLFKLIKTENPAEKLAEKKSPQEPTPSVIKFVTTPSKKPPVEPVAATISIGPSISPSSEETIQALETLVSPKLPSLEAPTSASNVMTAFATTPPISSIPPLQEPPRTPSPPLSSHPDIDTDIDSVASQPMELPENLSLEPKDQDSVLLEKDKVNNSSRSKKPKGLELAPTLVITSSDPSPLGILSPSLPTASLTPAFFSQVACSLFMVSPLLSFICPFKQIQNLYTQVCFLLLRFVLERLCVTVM
Summary of the method: (§1)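 Human transcription factors fused to GST were expressed in yeast, captured on glutathione beads, given DNA barcodes and pooled with a GST-only negative control. Pools were incubated with 200 nmole of a 16-mer random double-stranded DNA library in Tris/NaCl/DTT/glycerol buffer at room temperature for 30 min. They were then washed, crosslinked with 0.1% formaldehyde, proximity-ligated (BsaI/T4 ligase, 1 h, 37 °C), PCR-amplified and sequenced on an Illumina NextSeq500. Binding signal is each 6-mer's read frequency for a factor divided by its frequency for the GST control.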

ETV2 = target: T2, ETV2 (Homo sapiens, UniProt O00321 1-342)
T2 sequence: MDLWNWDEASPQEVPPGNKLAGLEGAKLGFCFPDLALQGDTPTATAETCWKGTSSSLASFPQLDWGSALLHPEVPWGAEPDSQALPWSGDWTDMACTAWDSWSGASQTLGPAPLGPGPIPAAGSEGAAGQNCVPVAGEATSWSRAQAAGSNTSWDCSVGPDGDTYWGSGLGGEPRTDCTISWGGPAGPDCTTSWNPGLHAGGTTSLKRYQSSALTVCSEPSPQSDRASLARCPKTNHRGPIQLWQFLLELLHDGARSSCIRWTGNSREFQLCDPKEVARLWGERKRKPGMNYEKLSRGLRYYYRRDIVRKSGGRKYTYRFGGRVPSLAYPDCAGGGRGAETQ
Summary of the method: as §1

ELF3 = target: T3, ELF3 (Homo sapiens, UniProt P78545 1-371)
T3 sequence: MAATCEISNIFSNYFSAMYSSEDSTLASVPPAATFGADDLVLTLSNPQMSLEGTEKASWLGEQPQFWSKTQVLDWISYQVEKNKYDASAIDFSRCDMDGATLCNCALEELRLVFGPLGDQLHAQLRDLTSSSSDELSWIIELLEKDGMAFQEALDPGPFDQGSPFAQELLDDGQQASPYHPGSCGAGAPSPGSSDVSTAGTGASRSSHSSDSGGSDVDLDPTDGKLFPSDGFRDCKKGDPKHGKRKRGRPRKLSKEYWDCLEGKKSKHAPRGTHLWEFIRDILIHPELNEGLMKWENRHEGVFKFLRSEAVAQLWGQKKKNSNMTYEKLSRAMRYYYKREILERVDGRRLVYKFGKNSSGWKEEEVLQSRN
Summary of the method: as §1

ETV1 = ETV1 (Homo sapiens, UniProt P50549 1-477)
Chain of ETV1 (P50549 whole entry): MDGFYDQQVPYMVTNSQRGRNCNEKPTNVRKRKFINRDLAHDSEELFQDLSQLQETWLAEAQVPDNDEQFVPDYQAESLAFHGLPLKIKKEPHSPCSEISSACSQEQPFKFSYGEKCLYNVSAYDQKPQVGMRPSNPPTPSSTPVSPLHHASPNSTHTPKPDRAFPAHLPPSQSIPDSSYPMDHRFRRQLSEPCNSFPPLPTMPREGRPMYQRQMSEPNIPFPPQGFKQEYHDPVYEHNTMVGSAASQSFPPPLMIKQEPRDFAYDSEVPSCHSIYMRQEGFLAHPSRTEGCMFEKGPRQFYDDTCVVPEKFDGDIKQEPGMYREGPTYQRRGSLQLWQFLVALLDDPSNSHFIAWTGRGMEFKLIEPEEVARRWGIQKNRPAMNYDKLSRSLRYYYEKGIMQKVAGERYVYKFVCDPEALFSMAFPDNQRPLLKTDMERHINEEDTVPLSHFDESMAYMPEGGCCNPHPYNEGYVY
Summary of the method: as §1

ERF = target: T4, ERF (Homo sapiens, UniProt P50548 1-548)
T4 sequence: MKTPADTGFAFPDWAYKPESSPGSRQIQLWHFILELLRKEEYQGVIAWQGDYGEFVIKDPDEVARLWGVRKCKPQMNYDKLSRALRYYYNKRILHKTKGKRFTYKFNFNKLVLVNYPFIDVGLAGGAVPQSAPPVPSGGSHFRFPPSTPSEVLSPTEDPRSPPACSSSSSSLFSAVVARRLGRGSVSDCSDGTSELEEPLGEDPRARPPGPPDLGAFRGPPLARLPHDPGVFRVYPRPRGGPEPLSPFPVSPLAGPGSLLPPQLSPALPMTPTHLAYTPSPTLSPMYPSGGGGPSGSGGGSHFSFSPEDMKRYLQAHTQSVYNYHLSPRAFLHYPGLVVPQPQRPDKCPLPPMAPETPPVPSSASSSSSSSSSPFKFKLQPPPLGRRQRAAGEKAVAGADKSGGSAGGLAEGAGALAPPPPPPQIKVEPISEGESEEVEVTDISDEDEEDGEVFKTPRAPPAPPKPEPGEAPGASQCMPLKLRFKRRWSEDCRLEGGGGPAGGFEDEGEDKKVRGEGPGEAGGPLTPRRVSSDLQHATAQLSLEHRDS
Summary of the method: as §1

ETV3L = target: T5, ETV3L (Homo sapiens, UniProt Q6ZN32 1-361)
T5 sequence: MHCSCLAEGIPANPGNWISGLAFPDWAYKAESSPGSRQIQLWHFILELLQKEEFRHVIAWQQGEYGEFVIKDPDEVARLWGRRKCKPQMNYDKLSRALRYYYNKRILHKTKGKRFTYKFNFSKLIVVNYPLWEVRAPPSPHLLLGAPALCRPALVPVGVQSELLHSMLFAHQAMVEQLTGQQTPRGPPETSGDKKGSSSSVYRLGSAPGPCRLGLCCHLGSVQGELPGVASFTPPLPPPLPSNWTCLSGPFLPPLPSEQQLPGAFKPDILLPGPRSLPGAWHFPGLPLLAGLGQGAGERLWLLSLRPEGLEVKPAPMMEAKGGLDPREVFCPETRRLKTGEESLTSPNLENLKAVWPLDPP
Summary of the method: as §1

ETS2 = target: T6, ETS2 (Homo sapiens, UniProt P15036 1-469)
T6 sequence: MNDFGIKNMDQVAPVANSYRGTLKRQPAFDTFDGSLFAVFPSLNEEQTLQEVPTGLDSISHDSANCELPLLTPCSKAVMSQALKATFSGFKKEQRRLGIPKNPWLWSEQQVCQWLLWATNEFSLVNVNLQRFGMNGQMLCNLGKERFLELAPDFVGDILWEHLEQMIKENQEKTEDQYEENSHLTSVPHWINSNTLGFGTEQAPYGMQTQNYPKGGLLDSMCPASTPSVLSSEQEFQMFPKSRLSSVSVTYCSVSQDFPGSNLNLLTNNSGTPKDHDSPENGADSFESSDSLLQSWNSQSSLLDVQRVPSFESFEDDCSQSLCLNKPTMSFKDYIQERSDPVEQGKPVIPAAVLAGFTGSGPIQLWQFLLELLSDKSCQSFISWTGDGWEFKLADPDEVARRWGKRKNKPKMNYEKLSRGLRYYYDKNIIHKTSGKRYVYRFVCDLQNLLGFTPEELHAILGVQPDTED
Summary of the method: as §1

ETV7 = target: T7, ETV7 (Homo sapiens, UniProt Q9Y603 1-341)
T7 sequence: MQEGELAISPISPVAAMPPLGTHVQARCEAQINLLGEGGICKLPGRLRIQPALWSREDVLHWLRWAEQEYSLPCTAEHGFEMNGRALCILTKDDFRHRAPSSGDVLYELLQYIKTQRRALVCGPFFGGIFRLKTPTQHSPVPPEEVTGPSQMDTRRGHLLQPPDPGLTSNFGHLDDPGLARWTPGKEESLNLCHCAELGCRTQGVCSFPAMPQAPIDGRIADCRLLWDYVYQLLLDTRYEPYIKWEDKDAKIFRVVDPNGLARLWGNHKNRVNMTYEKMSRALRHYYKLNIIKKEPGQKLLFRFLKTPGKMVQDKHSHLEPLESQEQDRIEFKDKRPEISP
Summary of the method: as §1

ETV3 = target: T8, ETV3 (Homo sapiens, UniProt P41162-2 1-143)
T8 sequence: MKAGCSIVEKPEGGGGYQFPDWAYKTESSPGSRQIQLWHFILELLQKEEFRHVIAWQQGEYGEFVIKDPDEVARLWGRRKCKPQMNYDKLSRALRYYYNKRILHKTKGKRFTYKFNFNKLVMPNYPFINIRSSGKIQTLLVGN
Summary of the method: as §1

ETV6 = ETV6 (Homo sapiens, UniProt P41212 1-452)
Chain of ETV6 (P41212 whole entry): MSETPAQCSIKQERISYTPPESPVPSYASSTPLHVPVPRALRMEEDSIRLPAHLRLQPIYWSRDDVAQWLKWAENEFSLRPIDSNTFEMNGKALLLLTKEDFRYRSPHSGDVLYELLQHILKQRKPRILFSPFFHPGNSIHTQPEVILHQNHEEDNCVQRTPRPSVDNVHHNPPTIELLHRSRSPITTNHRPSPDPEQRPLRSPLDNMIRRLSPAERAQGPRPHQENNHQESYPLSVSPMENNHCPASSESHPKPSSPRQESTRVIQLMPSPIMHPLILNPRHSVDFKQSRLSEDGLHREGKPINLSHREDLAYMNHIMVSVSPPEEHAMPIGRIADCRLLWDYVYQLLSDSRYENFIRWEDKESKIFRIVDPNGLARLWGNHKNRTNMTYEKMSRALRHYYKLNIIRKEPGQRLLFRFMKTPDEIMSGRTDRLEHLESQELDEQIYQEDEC
Summary of the method: as §1

Sequence: ACAGCC
- binding signal (ELK4): 1.04 fold enrichment (6-mer frequency, TF over GST control)
- binding signal (ETV2): 1.05 fold enrichment (6-mer frequency, TF over GST control)
- binding signal (ELF3): 1.24 fold enrichment (6-mer frequency, TF over GST control)
- binding signal (ETV1): 1.06 fold enrichment (6-mer frequency, TF over GST control)
- binding signal (ERF): 1.18 fold enrichment (6-mer frequency, TF over GST control)
- binding signal (ETV3L): 1.04 fold enrichment (6-mer frequency, TF over GST control)
- binding signal (ETS2): 1.03 fold enrichment (6-mer frequency, TF over GST control)
- binding signal (ETV7): 1.15 fold enrichment (6-mer frequency, TF over GST control)
- binding signal (ETV3): 1.04 fold enrichment (6-mer frequency, TF over GST control)
- binding signal (ETV6): 1.03 fold enrichment (6-mer frequency, TF over GST control)
